Common to all, as to test: DAPPL (digital affinity profiling via proximity ligation, sequencing); 10 mM Tris-HCl pH 7.5, 50 mM NaCl, 1 mM DTT, 4% glycerol, room temperature, 30 min; GST-TFs on glutathione beads, 16-mer random dsDNA library, 0.1% formaldehyde crosslink after washing; high values mean tight binding
One assay deals with T1, FEV (Homo sapiens, UniProt Q99581 1-238).
T1 sequence: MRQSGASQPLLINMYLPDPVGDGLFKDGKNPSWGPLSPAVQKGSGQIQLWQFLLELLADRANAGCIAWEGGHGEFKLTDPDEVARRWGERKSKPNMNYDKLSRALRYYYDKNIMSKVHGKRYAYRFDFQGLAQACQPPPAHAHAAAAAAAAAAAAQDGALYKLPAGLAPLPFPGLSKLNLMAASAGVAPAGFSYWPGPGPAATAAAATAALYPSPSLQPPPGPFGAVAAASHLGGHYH
To be noted: protein: recombinant; tags: N-terminal GST; dsDNA, one strand shown. A digest of the protocol: (§1)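 Human transcription factors fused to GST were expressed in yeast, captured on glutathione beads, given DNA barcodes and pooled with a GST-only negative control. Pools were incubated with 200 nmole of a 16-mer random double-stranded DNA library in Tris/NaCl/DTT/glycerol buffer at room temperature for 30 min. They were then washed, crosslinked with 0.1% formaldehyde, proximity-ligated (BsaI/T4 ligase, 1 h, 37 °C), PCR-amplified and sequenced on an Illumina NextSeq500. Binding signal is each 6-mer's read frequency for a factor divided by its frequency for the GST control.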

The target of the next assay is ETV5 (Homo sapiens, UniProt P41161 1-510). To be noted: protein: recombinant; tags: N-terminal GST; dsDNA, one strand shown. In outline:
as §1

Another assay concerns the target HSF1 (Homo sapiens, UniProt Q00613 1-529). To be noted: protein: recombinant; tags: N-terminal GST; chain copies: 3; dsDNA, one strand shown. In outline:
as §1

Another assay addresses T2, SPIC (Homo sapiens, UniProt Q8N5J4 1-248).
T2 sequence: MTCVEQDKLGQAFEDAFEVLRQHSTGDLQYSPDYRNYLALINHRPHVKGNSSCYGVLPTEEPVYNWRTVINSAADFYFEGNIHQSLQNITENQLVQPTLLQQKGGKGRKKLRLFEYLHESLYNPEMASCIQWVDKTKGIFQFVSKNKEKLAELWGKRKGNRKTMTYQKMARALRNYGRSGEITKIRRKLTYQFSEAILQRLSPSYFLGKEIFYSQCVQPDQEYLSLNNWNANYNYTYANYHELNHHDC
To be noted: protein: recombinant; tags: N-terminal GST; dsDNA, one strand shown. In outline:
as §1

A further assay deals with ELF4 (Homo sapiens, UniProt Q99607 1-663). To be noted: protein: recombinant; tags: N-terminal GST; dsDNA, one strand shown. In outline:
as §1

The target in a further assay is T3, ELK4 (Homo sapiens, UniProt P28324-2 1-405).
T3 sequence: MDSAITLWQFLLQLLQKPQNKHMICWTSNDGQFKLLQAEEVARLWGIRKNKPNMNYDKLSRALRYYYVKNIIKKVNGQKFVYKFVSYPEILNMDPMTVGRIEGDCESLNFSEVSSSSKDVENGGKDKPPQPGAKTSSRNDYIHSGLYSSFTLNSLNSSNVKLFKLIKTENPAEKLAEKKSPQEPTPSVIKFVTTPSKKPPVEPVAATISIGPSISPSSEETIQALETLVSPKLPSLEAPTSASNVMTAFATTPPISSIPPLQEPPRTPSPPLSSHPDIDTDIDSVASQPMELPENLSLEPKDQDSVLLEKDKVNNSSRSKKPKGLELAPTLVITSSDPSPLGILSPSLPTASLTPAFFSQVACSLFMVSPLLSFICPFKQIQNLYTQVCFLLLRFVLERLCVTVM
As to conditions: protein: recombinant; tags: N-terminal GST; dsDNA, one strand shown. A digest of the protocol:
as §1

Another assay deals with T4, ETV2 (Homo sapiens, UniProt O00321 1-342).
T4 sequence: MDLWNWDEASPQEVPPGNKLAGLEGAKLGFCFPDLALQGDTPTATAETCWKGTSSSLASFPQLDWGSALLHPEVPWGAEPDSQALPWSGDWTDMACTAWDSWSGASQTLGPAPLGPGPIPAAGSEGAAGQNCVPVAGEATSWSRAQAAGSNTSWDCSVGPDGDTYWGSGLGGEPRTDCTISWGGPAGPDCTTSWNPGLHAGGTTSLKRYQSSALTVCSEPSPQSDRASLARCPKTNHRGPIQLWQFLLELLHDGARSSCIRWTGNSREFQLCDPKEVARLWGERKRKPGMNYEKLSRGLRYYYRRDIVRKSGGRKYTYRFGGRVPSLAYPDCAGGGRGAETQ
As to conditions: protein: recombinant; tags: N-terminal GST; dsDNA, one strand shown. In outline:
as §1

Another assay has as its target T5, ELF3 (Homo sapiens, UniProt P78545 1-371).
T5 sequence: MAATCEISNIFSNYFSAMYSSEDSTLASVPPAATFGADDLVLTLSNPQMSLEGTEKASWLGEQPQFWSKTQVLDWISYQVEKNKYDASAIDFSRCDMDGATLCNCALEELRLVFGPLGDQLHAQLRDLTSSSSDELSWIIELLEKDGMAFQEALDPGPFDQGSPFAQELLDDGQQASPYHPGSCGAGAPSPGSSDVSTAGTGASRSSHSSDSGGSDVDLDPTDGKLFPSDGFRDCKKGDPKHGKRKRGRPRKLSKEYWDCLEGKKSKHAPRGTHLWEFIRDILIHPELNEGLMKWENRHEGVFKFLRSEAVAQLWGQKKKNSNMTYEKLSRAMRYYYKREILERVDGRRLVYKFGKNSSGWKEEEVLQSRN
To be noted: protein: recombinant; tags: N-terminal GST; dsDNA, one strand shown. A digest of the protocol:
as §1

The next assay addresses ETV1 (Homo sapiens, UniProt P50549 1-477). To be noted: protein: recombinant; tags: N-terminal GST; dsDNA, one strand shown. In outline:
as §1

Chain of ETV5 (P41161 whole entry): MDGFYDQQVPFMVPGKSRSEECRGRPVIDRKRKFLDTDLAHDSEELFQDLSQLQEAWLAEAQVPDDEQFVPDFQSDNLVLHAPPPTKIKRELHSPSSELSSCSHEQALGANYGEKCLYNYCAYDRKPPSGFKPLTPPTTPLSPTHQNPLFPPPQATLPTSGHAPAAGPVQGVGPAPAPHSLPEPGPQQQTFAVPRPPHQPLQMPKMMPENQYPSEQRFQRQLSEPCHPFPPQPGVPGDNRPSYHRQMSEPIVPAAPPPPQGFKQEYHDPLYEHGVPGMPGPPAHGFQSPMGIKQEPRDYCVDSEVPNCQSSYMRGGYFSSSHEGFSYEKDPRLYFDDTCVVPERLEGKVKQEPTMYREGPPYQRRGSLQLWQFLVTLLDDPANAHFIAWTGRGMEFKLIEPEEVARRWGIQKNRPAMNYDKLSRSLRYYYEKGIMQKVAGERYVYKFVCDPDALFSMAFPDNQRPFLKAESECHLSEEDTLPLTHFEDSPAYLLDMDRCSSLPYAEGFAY
Chain of HSF1 (Q00613 whole entry): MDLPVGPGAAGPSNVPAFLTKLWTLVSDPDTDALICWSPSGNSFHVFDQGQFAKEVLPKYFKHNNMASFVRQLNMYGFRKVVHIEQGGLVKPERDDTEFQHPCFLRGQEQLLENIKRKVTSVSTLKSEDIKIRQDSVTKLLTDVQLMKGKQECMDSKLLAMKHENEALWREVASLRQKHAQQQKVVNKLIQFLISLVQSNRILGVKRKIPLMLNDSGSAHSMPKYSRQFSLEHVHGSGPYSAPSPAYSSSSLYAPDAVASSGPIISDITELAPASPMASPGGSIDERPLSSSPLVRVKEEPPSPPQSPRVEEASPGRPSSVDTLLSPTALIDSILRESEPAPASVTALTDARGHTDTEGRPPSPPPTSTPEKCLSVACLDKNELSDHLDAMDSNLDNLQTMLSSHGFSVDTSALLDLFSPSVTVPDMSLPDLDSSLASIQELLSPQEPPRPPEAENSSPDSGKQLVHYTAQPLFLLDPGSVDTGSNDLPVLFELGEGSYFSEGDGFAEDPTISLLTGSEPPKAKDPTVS
Chain of ELF4 (Q99607 whole entry): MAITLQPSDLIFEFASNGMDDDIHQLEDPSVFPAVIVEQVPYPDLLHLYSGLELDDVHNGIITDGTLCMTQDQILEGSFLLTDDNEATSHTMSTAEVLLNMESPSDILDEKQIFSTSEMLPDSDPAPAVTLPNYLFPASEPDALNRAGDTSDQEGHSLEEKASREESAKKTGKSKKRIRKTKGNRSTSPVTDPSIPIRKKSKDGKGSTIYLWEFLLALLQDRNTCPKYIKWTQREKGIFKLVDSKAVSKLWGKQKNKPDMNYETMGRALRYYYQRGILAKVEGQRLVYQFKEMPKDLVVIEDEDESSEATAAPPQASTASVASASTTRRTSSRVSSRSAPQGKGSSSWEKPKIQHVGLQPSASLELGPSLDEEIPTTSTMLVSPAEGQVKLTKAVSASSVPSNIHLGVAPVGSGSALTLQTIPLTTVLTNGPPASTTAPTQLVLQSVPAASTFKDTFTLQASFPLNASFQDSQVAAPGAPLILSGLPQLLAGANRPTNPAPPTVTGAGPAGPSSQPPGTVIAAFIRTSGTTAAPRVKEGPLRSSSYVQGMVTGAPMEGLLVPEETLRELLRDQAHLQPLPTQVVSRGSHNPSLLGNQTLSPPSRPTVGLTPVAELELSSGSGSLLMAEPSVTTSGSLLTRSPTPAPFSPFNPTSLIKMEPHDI
Chain of ETV1 (P50549 whole entry): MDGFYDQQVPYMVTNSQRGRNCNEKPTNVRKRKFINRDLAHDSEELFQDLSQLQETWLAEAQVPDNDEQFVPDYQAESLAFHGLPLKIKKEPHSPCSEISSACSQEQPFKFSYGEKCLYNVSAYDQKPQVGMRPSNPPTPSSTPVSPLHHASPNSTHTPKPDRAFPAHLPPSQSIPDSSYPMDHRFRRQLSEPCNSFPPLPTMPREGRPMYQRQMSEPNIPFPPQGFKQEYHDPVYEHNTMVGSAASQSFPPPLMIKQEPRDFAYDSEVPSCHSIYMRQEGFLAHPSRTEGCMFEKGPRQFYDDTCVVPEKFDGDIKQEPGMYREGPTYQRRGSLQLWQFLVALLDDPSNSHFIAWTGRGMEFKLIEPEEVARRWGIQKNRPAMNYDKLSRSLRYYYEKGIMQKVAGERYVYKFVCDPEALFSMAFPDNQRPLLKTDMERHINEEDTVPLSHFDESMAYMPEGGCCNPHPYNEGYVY

Regarding GTGTTC, the binding signal is 1.08 fold enrichment (6-mer frequency, TF over GST control) with FEV; 1.14 fold enrichment (6-mer frequency, TF over GST control) with ETV5; 1.12 fold enrichment (6-mer frequency, TF over GST control) in the assay with HSF1; 1.36 fold enrichment (6-mer frequency, TF over GST control) with SPIC; 1.12 fold enrichment (6-mer frequency, TF over GST control) with ELF4; 1.25 fold enrichment (6-mer frequency, TF over GST control) in the assay with ELK4. In addition, the binding signal with ETV2 is 1.15 fold enrichment (6-mer frequency, TF over GST control); with ELF3, 1.19 fold enrichment (6-mer frequency, TF over GST control); in the assay with ETV1 it was 1.14 fold enrichment (6-mer frequency, TF over GST control).
On to AACAGC, for which the binding signal is 1.14 fold enrichment (6-mer frequency, TF over GST control) in the assay with FEV; 1.09 fold enrichment (6-mer frequency, TF over GST control) in the assay with ETV5; 1 fold enrichment (6-mer frequency, TF over GST control) in the assay with HSF1; 1.05 fold enrichment (6-mer frequency, TF over GST control) with SPIC; 1.15 fold enrichment (6-mer frequency, TF over GST control) in the assay with ELF4; 1.2 fold enrichment (6-mer frequency, TF over GST control) with ELK4. The binding signal in the assay with ETV2 was 1.12 fold enrichment (6-mer frequency, TF over GST control); in the assay with ELF3, 1.1 fold enrichment (6-mer frequency, TF over GST control); with ETV1, 1.11 fold enrichment (6-mer frequency, TF over GST control).
Turning to GCTCGT, the binding signal with FEV is 1.06 fold enrichment (6-mer frequency, TF over GST control); with ETV5 it was 1.17 fold enrichment (6-mer frequency, TF over GST control); with HSF1, 1.07 fold enrichment (6-mer frequency, TF over GST control); with SPIC, 1.14 fold enrichment (6-mer frequency, TF over GST control); with ELF4, 1.24 fold enrichment (6-mer frequency, TF over GST control); in the assay with ELK4, 1.11 fold enrichment (6-mer frequency, TF over GST control). For the same sequence, the binding signal in the assay with ETV2 was 1.29 fold enrichment (6-mer frequency, TF over GST control); with ELF3, 1.16 fold enrichment (6-mer frequency, TF over GST control); with ETV1, 1.15 fold enrichment (6-mer frequency, TF over GST control).
For ATGGTC, the binding signal with FEV was 1.36 fold enrichment (6-mer frequency, TF over GST control); in the assay with ETV5 it was 1.57 fold enrichment (6-mer frequency, TF over GST control); with HSF1 it was 1.01 fold enrichment (6-mer frequency, TF over GST control); with SPIC, 1.63 fold enrichment (6-mer frequency, TF over GST control); in the assay with ELF4, 1.59 fold enrichment (6-mer frequency, TF over GST control); with ELK4 it was 1.38 fold enrichment (6-mer frequency, TF over GST control). The binding signal with ETV2 was 1.47 fold enrichment (6-mer frequency, TF over GST control); in the assay with ELF3, 1.48 fold enrichment (6-mer frequency, TF over GST control); with ETV1 it was 1.41 fold enrichment (6-mer frequency, TF over GST control).
Turning to TGCCGA, the binding signal in the assay with FEV is 1.11 fold enrichment (6-mer frequency, TF over GST control); with ETV5, 1.19 fold enrichment (6-mer frequency, TF over GST control); with HSF1, 1.07 fold enrichment (6-mer frequency, TF over GST control); in the assay with SPIC it was 1.37 fold enrichment (6-mer frequency, TF over GST control); with ELF4, 1.19 fold enrichment (6-mer frequency, TF over GST control); with ELK4, 1.14 fold enrichment (6-mer frequency, TF over GST control). The binding signal with ETV2 was 1.08 fold enrichment (6-mer frequency, TF over GST control); with ELF3, 1.16 fold enrichment (6-mer frequency, TF over GST control); in the assay with ETV1, 1.14 fold enrichment (6-mer frequency, TF over GST control).
Consider AGGAAA, for which the binding signal in the assay with FEV is 1.5 fold enrichment (6-mer frequency, TF over GST control); in the assay with ETV5, 1.52 fold enrichment (6-mer frequency, TF over GST control); with HSF1, 1.15 fold enrichment (6-mer frequency, TF over GST control); in the assay with SPIC it was 1.42 fold enrichment (6-mer frequency, TF over GST control); with ELF4 it was 1.35 fold enrichment (6-mer frequency, TF over GST control); in the assay with ELK4, 1.2 fold enrichment (6-mer frequency, TF over GST control). The binding signal in the assay with ETV2 is 1.41 fold enrichment (6-mer frequency, TF over GST control); in the assay with ELF3, 1.72 fold enrichment (6-mer frequency, TF over GST control); with ETV1, 1.46 fold enrichment (6-mer frequency, TF over GST control).
With GGTTTC, the binding signal with FEV is 1.55 fold enrichment (6-mer frequency, TF over GST control); with ETV5 it was 1.61 fold enrichment (6-mer frequency, TF over GST control); in the assay with HSF1, 1.16 fold enrichment (6-mer frequency, TF over GST control); in the assay with SPIC, 1.5 fold enrichment (6-mer frequency, TF over GST control); with ELF4, 1.49 fold enrichment (6-mer frequency, TF over GST control); with ELK4 it was 1.36 fold enrichment (6-mer frequency, TF over GST control). The binding signal is 1.43 fold enrichment (6-mer frequency, TF over GST control) in the assay with ETV2; 1.31 fold enrichment (6-mer frequency, TF over GST control) in the assay with ELF3; 1.64 fold enrichment (6-mer frequency, TF over GST control) in the assay with ETV1.
